Screening results (PubChem)
CR mimetic SO – yeast age-related superoxide inhibition as caloric restriction mimetic | actives 0.18% (n = 330,000) | superoxide response (% of plate mean), % at 10 µM | S. cerevisiae aged cells, superoxide DHE fluorescence; stronger effect = lower value;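 active means superoxide response under a set limit, about three screen SD below normal, cut at about 65% in these data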;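 further: yeast aged for seven days with compound at 30 °C before DHE staining; 100% = average MFI of all compound-treated wells on the plate with controls excluded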
ABCB6 inh 2 – human ABCB6 transporter inhibition. K562-ABCB6 porphyrin accumulation, flow cytometry, 1 h; stronger effect = lower value. Q9NP58. fluorescence ratio to DMSO, % at 10 µM. actives 0.19% (n = 360,000);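 active means fluorescence ratio to DMSO below 75%, the collection mean minus 3 SD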;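 further: signal is porphyrin accumulated inside mitochondria; 100% equals median channel fluorescence of DMSO control wells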
Target sequence (Q9NP58 whole entry, looked up): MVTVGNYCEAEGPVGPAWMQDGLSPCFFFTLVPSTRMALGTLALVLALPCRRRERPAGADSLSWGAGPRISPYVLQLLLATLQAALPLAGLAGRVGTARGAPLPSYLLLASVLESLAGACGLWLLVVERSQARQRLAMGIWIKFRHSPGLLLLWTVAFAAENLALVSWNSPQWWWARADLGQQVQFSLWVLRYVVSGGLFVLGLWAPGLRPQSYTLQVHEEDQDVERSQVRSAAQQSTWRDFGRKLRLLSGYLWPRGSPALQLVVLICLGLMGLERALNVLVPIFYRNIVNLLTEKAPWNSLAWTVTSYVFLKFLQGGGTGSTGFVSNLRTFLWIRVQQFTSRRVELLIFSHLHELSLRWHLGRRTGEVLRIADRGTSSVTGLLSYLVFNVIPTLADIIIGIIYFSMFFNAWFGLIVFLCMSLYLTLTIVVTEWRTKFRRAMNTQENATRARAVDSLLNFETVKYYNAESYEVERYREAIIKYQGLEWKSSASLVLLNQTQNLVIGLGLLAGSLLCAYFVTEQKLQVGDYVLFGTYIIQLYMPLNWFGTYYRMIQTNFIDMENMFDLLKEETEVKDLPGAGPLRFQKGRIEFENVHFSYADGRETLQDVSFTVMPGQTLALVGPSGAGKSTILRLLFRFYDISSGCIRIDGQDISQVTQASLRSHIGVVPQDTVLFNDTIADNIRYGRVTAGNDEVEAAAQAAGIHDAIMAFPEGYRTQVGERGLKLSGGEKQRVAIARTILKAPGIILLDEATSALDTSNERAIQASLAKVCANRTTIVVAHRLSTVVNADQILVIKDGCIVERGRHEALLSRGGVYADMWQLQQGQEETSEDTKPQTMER
SKN-1 block – inhibitors of C. elegans SKN-1; C. elegans VP596 Pgst-4::GFP/RFP ratio, acrylamide-induced, 24 h; inhibition, % at 21.8 µM; actives 0.49% (n = 360,000);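 active means interference check ratio from 0.5 to 1.5 plus GFP to RFP signal ratio inhibition reaching or exceeding a fixed threshold, cut at about 30% in these data, passing the limit was not always enough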
VLA-4 inh – inhibition in a human VLA-4 binding assay; P13612; VLA-4 expressing cells, ligand binding flow cytometry; inhibition, % (about 7 µM as worked out from the volumes in the protocol); actives 0.2% (n = 330,000); AID 2557; in the data active means inhibition above about 50%
Platelet DG rel – modulates dense granule release in human platelets | actives 0.22% (n = 300,000) | AID 1663 | human platelet-rich plasma, SFLLRN dense granule ATP release, luminescence | inhibition, %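 (compounds screened at 7.5 µM in platelet-rich plasma)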;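 active means mean replicate score, as percent of positive control, at or above 50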
Numbers without * were called inactive; . = no result given. A selection: hits, their analogues and other compounds. The true share with any hit is near 1.2%.

SMILES | CR mimetic SO | ABCB6 inh 2 | SKN-1 block | VLA-4 inh | Platelet DG rel
CCCN1C=CC(=C2C(=O)c3ccccc3C2=O)C=C1 | 103 | 102 | -15 | 10 | 64*
Clc1cccc(CSc2ccc(-c3ccco3)nn2)c1 | 97 | 96 | 67* | 14 | 0
COC(=O)[C@@]12C[C@@H](CC(=O)NCc3ccccc3)C(=O)N(Cc3ccccc3)C1=CCC(C)(C)C2 | . | . | -6 | . | .
O=C(Cn1c(=O)oc2ccccc21)Nc1ccc(S(=O)(=O)N2CCCCC2)cc1 | 100 | 104 | 30 | 5 | -8
Nc1cc(=O)[nH]c(SCC(=O)Nc2ccc(S(=O)(=O)N3CCCCC3)cc2)n1 | 107 | 97 | 5 | 0 | 9
COc1ccc(/C=N/NC(=O)Cc2csc(Nc3cccc(C(F)(F)F)c3)n2)cc1C | 102 | 101 | 37* | -3 | -3
CCCCN1C(=O)C(=O)NC[C@@H]1Cc1ccc(O)cc1 | . | 100 | -8 | . | .
CN1C(=O)N(c2ccccc2)C(Nc2nncs2)C1(C)C (stereo unspecified) | 96 | 99 | 38* | 23 | 3
CCC(=O)N[C@@H]1C=C[C@@H](CC(=O)NCc2ccccc2F)O[C@@H]1CO | . | . | 21 | . | .
Fc1ccc(-c2cnn3c(-c4ccncc4)ccnc23)cc1 | 122 | 104 | 41* | 3 | -3
COC(=O)[C@]12CCCCC=C1N(CCC1=CCCCC1)C(=O)[C@H](CC(=O)N1CCCCC1)C2 | . | 97 | -6 | . | .
Fc1ccc(-c2csc(Nc3ccccn3)n2)cc1 | 105 | 149 | 75* | 0 | 9
Cc1ccc(O)c(N=Nc2ccccc2)n1 | 100 | 98 | 24 | 19 | 77*
O=[N+]([O-])c1c(Nc2cccc(O)c2)cc(Cl)c2nonc12 | 120 | 88 | 0 | 28 | 60*
Cc1onc(-c2ccccc2)c1C(=O)Nc1ncc([N+](=O)[O-])s1 | 123 | 93 | 4 | 6 | 5
CCOC(=O)[C@]12CCC=C1N(CCC1=CCCCC1)C(=O)[C@H](CC(=O)N1CCCCC1)C2 | . | 96 | -4 | . | .
COc1ccc(C2C(C(=O)Nc3ccccc3)=C(C)Nc3nc(CCCO)nn32)cc1 (stereo unspecified) | 101 | 102 | 16 | 9 | -2
O=C(NNc1c2ccccc2nc2ccccc12)c1ccc(Cl)cc1 | 96 | 94 | 41* | -3 | 1
Cc1ccccc1C(=O)OCn1nnc2ccccc2c1=O | 110 | 96 | -9 | -3 | 92*
O=C(c1cnn2c(C(F)(F)F)cc(-c3ccco3)nc12)N1CCCc2ccccc21 | 91 | 101 | 37* | 8 | 11
COc1ccc(S(=O)(=O)N2CC(C(=O)O)Oc3ccccc32)cc1 (stereo unspecified) | 99 | 100 | 31* | 4 | -5
c1ccc(-c2nnc(CSc3nnc(-c4cccs4)o3)o2)cc1 | 89 | 100 | 1 | 6 | 0
O=C(Nc1nc2c(F)cc(F)cc2s1)c1ccccn1 | 126 | 84 | 37* | 15 | -27
COCC(=O)NCc1ccc2c(c1)cc(C)n2C | 92 | 106 | 47* | 3 | -3
Cn1c(Cc2ccccc2)nnc1SCC(=O)Nc1ccc2c(c1)OCO2 | 89 | 97 | 46* | -6 | 5
SMILES | CR mimetic SO | ABCB6 inh 2 | SKN-1 block | VLA-4 inh | Platelet DG rel
COc1ccc(-c2cc(C(=O)NCc3cccc(C(F)(F)F)c3)[nH]n2)c(C)c1 | . | 101 | 8 | . | .
CC1(c2ccc(Cl)cc2)NC(=O)N(CC(=O)N2CCc3ccccc3C2)C1=O (stereo unspecified) | 132 | 99 | -4 | 14 | .
COc1ccc(N=Nc2n(C)c3ccccc3[n+]2C)cc1 | . | . | . | . | 98*
Clc1ccc(-c2cn3c(n2)-c2ccccc2C3)cc1Cl | 94 | 94 | 40* | -29 | 7
CCCCN(C=O)c1c(CC)nc2c(OCCOc3ccccc3)cccn12 | . | 99 | 6 | . | .
N=c1oc2ccc3ccccc3c2cc1-c1nc(-c2ccccc2)cs1 | 94 | 102 | 7 | -20 | 0
Fc1ccccc1CSc1ccc(-c2ccco2)nn1 | 95 | 97 | 39* | -6 | .
COc1cc(C(=O)N2CCCC(c3cc(C(=O)NCc4ccc(F)cc4)no3)C2)cc(OC)c1C (stereo unspecified) | . | 107 | 6 | . | .
CCCCOC(=O)Nc1ccc(C(C)C)cc1 | 91 | 99 | 33* | 0 | -5
COc1cccc(/C=N/NC(=O)c2ccoc2C)c1O | 93 | 98 | -3 | -42 | 98*
Cn1ccc(-c2ccccc2)n1 | 100 | 94 | -2 | 10 | 0
O=c1cc(CSc2nnnn2-c2ccccc2)nc2sccn12 | 96 | 96 | -2 | 1 | 6
Clc1ccc(CSc2ccc(-c3ccco3)nn2)cc1 | 104 | 100 | 15 | 3 | 12
CC1(C(=O)NCc2ccccc2)CN(S(C)(=O)=O)CC(=O)N1CCc1c[nH]c2ccccc12 (stereo unspecified) | . | . | -11 | . | .
Clc1ccc(Nc2ncnc3c2cnn3-c2ccccc2)cc1 | 103 | 99 | 37* | 19 | -11
C/C(=C\C(=O)c1ccccc1)NCc1ccc(F)cc1 | 92 | 96 | 33* | -6 | -6
Cc1c(C(=O)N(Cc2ccccc2)C(C)C)cnn1-c1ccccc1 | 92 | 92 | -2 | 17 | 2
N=c1oc2ccccc2cc1-c1nc(-c2ccccc2)cs1 | 86 | 100 | 58* | -2 | 7
Cc1nnc(SCCn2c(N3CC(C)CC(C)C3)nc3c2c(=O)n(C)c(=O)n3C)s1 (stereo unspecified) | . | 94 | 41* | . | 0
Cc1ccc(C)c(Cn2nnc3c(=O)[nH]c(C4CCN(C(=O)c5cccs5)CC4)nc32)c1 | 106 | 83 | 5 | 7 | -6
CC(C)C(OC(=O)C1=Cc2ccccc2OC1)C(=O)NC1CCCC1 (stereo unspecified) | 108 | 89 | 36* | 1 | -7
O=C(Nc1ccc(Cl)cc1)NC1CCCCC1 | 103 | 96 | 8 | 24 | .
Clc1ccc(-c2cc(CSc3ccccc3)on2)cc1 | 100 | 85 | 45* | -2 | 1
CCCC(=O)Nc1cccc(NC(=O)c2ccccc2Br)c1 | 98 | 103 | 7 | 11 | 86*
Cc1ccc(S(=O)(=O)N2C[C@H]3C(=O)C[C@@H](c4ccccc4)N(S(C)(=O)=O)[C@H]3C[C@H]2c2ccccc2)cc1 | . | 102 | 13 | . | .
CC(=O)c1cccc(-c2ccnc3c2CC(C(=O)Nc2cccc(NS(C)(=O)=O)c2)O3)c1 (stereo unspecified) | . | 97 | 0 | . | .
COc1ccccc1OCc1cc(-c2ccccc2)no1 | 87 | 90 | 12 | 4 | 0
CN(C)c1ccc2nc3ccc(=[N+](C)C)cc-3sc2c1 | 84 | 116 | 37* | -14 | 12
C=CCSc1nnc(-c2ccc(Cl)cc2Cl)o1 | 108 | 99 | 86* | 3 | -2
